The assay is described as follows: qHTS drug screen for cell cycle checkpoint inhibitors in PARPi-resistant BRCA-mutant ovarian cancer cell lines. (AID 1963452). As to conditions: PEO1/OlaR viability, CellTiter-Glo luminescence, 96 h; for Z-AUC: stronger effect = lower value. From the text:
Women's Malignancies Branch, Center for Cancer Research (CCR),
National Cancer Institute (NCI), National Institutes of Health (NIH), Bethesda, MD
Poly (ADP-ribose) polymerase inhibitors (PARPis) have changed the treatment paradigm in breast cancer gene (BRCA) - mutant high-grade serous ovarian carcinoma (HGSC). However, most patients eventually develop resistance to PARPis, highlighting an unmet need for improved therapeutic strategies. Using high-throughput drug screens, we identified ataxia telangiectasia and rad3-related protein/checkpoint kinase 1 (CHK1) pathway inhibitors as cytotoxic and further validated the activity of the CHK1 inhibitor (CHK1i) prexasertib in PARPi-sensitive and -resistant BRCA-mutant HGSC cells and xenograft mouse models. CHK1i monotherapy induced DNA damage, apoptosis, and tumor size reduction. We then conducted a phase 2 study (NCT02203513) of prexasertib in patients with BRCA-mutant HGSC. The treatment was well tolerated but yielded an objective response rate of 6% (1 of 17; one partial response) in patients with previous PARPi treatment. […] BRCA reversion mutation in previously PARPi-treated BRCA-mutant patients was not associated with resistance to CHK1i.
Among others, 1082 oncology drugs, both approved and investigational, were prioritized based on their status in clinical trial development. […] Drugs with average Z-AUC values less than -1.0 in all three cell lines were classified as "hits" resulting in 151 oncology drug hits. The screen also confirmed cross-resistance between olaparib and other PARPis (rucaparib, niraparib, and talazoparib) in PARPi-resistant PEO1/OlaR and PEO4.
[1] G. L. Lin, K. M. Wilson, M. Ceribelli, B. Z. Stanton, P. J. Woo, S. Kreimer, E. Y. Qin, X. Zhang, J. Lennon, S. Nagaraja, P. J. Morris, M. Quezada, S. M. Gillespie, D. Y. Duveau, A. M. Michalowski, P. Shinn, R. Guha, M. Ferrer, C. Klumpp-Thomas, S. Michael, C. McKnight, P. Minhas, Z. Itkin, E. H. Raabe, L. Chen, R. Ghanem, A. C. Geraghty, L. Ni, K. I. Andreasson, N. A. Vitanza, K. E.Warren, C. J. Thomas, M. Monje, Therapeutic strategies for diffuse midline glioma from high-throughput combination drug screening. Sci. Transl. Med. 11, (2019).
[2] T. M. Yamamoto, A. McMellen, Z. L. Watson, J. Aguilera, R. Ferguson, E. Nurmemmedov, T. Thakar, G. L. Moldovan, H. Kim, D. M. Cittelly, A. M. Joglar, E. P. Brennecke, H. Wilson, K. Behbakht, M. J. Sikora, B. G. Bitler, Activation of Wnt signaling promotes olaparib resistant ovarian cancer. Mol. Carcinog. 58, 1770 - 1782 (2019).
PROTOCOL TABLE (as described by Inglese J, Shamu CE and Guy RK. 2007)
SEQUENCE No. (e.g., 1, 2, 3, etc.); […] (e.g., Cells, Incubation, Reagent, etc.); VALUE; DESCRIPTION.
1; Compounds; 20nL; 1536-well white tissue culture-treated plates.
2; Cells; 5 uL; PEO1, PEO4, and PEO1/OlaR cells at 600 cells per well.
3; Incubation; 96 hr; 37C, 95% humidity, 5% CO2.
4; Reagent; 3 uL; CellTiter-Glo (Promega).
5; Incubation; 15 min; room temperature.
6; Detection; Luminescence, PHERAstar (BMG Labtech) plate reader.
NOTES (numbers refer to Sequence numbers above)
1. MIPE 5.0 compounds were acoustically dispensed by Echo Acoustic Liquid Handler (Beckman Coulter Life Sciences). Each compound was plated at an 11-point concentration range with 1:3 dilution. Bortezomib, a proteasome inhibitor (final concentration, 20 uM), was used as a positive.
2. PEO1, PEO4, and PEO1/OlaR were trypsinized and dispensed in 5 uLof growth medium using a Multidrop Combi dispenser at a density of 600 cells per well to allow compounds to be present during the exponential growth phase.
3. Plates were incubated for 96 hours at standard incubator conditions and covered by a stainless steel gasketed lid to prevent evaporation.
4. Three microliters of CellTiter-Glo (Promega) were added to each well.
5. Plates were incubated at room temperature for 15 min with a stainless-steel lid in place.
6. Luminescence readings were taken using PHERAstar (BMG Labtech). […]
A general note: Quantitative high-throughput screening tests each substance at several concentrations.

The mark [1] stands for this setting: measured here: PEO1 parental Z-AUC.

Activity calls are given as the source filed them. Calls follow the shape of the full dose curve.
Potency is read from the fitted curve at half-maximal effect.

On to `O=C(Nc1cc(C(F)(F)F)cc(C(F)(F)F)c1)c1cc(Cl)ccc1O`, for which the Potency is 977 nM (active). Further, the Z-AUC under setting [1] was -1.29. Where the note is “measured here: PEO4 Z-AUC”, the Z-AUC is -1.54.

For the compound `Cc1ccc(-c2ncn(-c3ccc(Nc4nccc(-c5cccc(N6CCOCC6)c5)n4)cc3)n2)cn1`, the Z-AUC is -1.4 (inactive). For the same compound, under setting [1], the Z-AUC is -2.09. Further, the Z-AUC (measured here: PEO4 Z-AUC) is -1.65.

In the case of `CN1CC[C@@H](c2c(O)cc(O)c3c(=O)cc(-c4ccccc4Cl)oc23)[C@@H](O)C1`, the Z-AUC is -0.536 (inactive). Under setting [1], the Z-AUC is -1.36. For the setting “measured here: PEO4 Z-AUC”, the Z-AUC is -1.16.

In the case of `Cc1nc2cnc3ccc(C#Cc4cccnc4)cc3c2n1-c1ccc(C(C)(C)C#N)cc1`, the Z-AUC is -0.114 (inactive). In addition, the Z-AUC under setting [1] is -0.259. Under “measured here: PEO4 Z-AUC”, the Z-AUC is -0.412.

As to `CN1CCN(c2ccc3nc(-c4c(N)c5c(F)cccc5[nH]c4=O)[nH]c3c2)CC1`, the Z-AUC was -0.169 (inactive). For the same compound, under setting [1], the Z-AUC is -0.682. The Z-AUC (measured here: PEO4 Z-AUC) is -0.379.

With `COc1c(N2C[C@@H]3CCCN[C@H]3C2)c(F)cc2c(=O)c(C(=O)O)cn(C3CC3)c12`, the Z-AUC is 0.687 (inactive). The Z-AUC under setting [1] is 0.58. The Z-AUC (measured here: PEO4 Z-AUC) amounted to 1.15.

Turning to `CNC(=O)c1ccc(N2C(=S)N(c3cnc(C#N)c(C(F)(F)F)c3)C(=O)C23CCC3)cc1F`, the Z-AUC is 0.293 (inactive). Under setting [1], the Z-AUC was -0.208. Where the note is “measured here: PEO4 Z-AUC”, the Z-AUC was found to be 0.0749.

`c1nc2nc(Nc3ccc(N4CCOCC4)cc3)nc(NC3CCCCC3)c2[nH]1`: the Z-AUC was -0.117 (inactive). In addition, the Z-AUC under setting [1] came to 0.016. Besides, where the note is “measured here: PEO4 Z-AUC”, the Z-AUC is -0.143.

As to `Nc1ncnc2c1c(-c1cnc3[nH]ccc3c1)nn2C1CCCC1`, the Z-AUC was -1.87 (inactive). Also, the Z-AUC under setting [1] was -2.04. Moreover, the Z-AUC (measured here: PEO4 Z-AUC) was -1.31.

As to `CC(=O)OCCN1C(=O)c2c(C)nc3ccc(S(=O)(=O)N4CCOCC4)cc3c2C1=O`, the Z-AUC was 1.23 (inactive). In addition, the Z-AUC under setting [1] amounted to 1.34. Under “measured here: PEO4 Z-AUC”, the Z-AUC was 1.26.

In the case of `C1Cc2[nH]nc(-c3nn[nH]n3)c2C1`, the Z-AUC was -0.759 (inactive). Further, the Z-AUC under setting [1] is -0.47. For the setting “measured here: PEO4 Z-AUC”, the Z-AUC was -0.646.

Consider `COc1cccc2c(NCc3ccccc3)nc(-n3c(N)nc4ccccc43)nc12`, for which the Z-AUC was -0.255 (inactive). The Z-AUC under setting [1] came to 0.136. Moreover, the Z-AUC (measured here: PEO4 Z-AUC) is -0.014.

In the case of `Nc1ccn([C@@H]2CS[C@H](CO)O2)c(=O)n1`, the Z-AUC is -0.72 (inactive). Moreover, under setting [1], the Z-AUC is -0.233. Further, the Z-AUC (measured here: PEO4 Z-AUC) was -0.547.

Regarding `CCN(CC)CCNC(=O)c1ccc2nc(-c3ccccc3)c(-c3ccc(CN4CCC(n5c(=O)[nH]c6ccccc65)CC4)cc3)nc2c1`, the Z-AUC was -1.13 (inactive). In addition, the Z-AUC under setting [1] was -1.23. Besides, the Z-AUC (measured here: PEO4 Z-AUC) was -1.53.

Values taken from PubChem BioAssay (NCATS).
